# Measured values reported in PMC7862700, “An all-to-all approach to the identification of sequence-specific readers for epigenetic DNA modifications on cytosine”.
# Key:
# Test in all cases: DAPPL (digital affinity profiling via proximity ligation, sequencing); 10 mM Tris-HCl pH 7.5, 50 mM NaCl, 1 mM DTT, 4% glycerol, room temperature, 30 min; GST-TFs on glutathione beads, 16-mer random dsDNA library, 0.1% formaldehyde crosslink after washing; high values mean tight binding
# FLI1 = target: T1, FLI1 (Homo sapiens, UniProt Q01543 1-452); settings: protein: recombinant; tags: N-terminal GST; dsDNA, one strand shown
# T1 sequence: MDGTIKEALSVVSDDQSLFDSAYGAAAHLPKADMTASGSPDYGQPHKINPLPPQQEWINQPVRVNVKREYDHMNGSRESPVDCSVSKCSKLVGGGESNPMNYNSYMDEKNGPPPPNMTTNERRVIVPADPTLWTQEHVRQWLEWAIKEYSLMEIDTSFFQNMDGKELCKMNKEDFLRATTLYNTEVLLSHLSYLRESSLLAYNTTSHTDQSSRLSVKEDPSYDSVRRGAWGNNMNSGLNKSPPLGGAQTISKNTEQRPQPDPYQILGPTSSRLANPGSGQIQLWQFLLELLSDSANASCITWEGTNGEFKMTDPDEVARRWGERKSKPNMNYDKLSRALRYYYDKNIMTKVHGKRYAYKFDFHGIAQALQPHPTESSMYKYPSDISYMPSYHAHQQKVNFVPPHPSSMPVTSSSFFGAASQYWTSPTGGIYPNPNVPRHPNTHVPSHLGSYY
# Outline: (§1)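 In yeast, human transcription factors were expressed with a GST fusion, then pulled down on glutathione beads and given DNA barcodes. Pooled with a tag-only sample, they were exposed to 200 nmole of a 16-mer random double-stranded DNA library (Tris/NaCl/DTT/glycerol buffer, room temperature, 30 min), washed, crosslinked with 0.1% formaldehyde, proximity-ligated using BsaI/T4 ligase for 1 h at 37 °C, PCR-amplified and read on an Illumina NextSeq500. Each hexamer's frequency of reads for a factor, divided by the matching frequency for the tag-only sample, gives the binding signal.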
# ELK1 = target: T2, ELK1 (Homo sapiens, UniProt P19419 1-428); settings: protein: recombinant; tags: N-terminal GST; dsDNA, one strand shown
# T2 sequence: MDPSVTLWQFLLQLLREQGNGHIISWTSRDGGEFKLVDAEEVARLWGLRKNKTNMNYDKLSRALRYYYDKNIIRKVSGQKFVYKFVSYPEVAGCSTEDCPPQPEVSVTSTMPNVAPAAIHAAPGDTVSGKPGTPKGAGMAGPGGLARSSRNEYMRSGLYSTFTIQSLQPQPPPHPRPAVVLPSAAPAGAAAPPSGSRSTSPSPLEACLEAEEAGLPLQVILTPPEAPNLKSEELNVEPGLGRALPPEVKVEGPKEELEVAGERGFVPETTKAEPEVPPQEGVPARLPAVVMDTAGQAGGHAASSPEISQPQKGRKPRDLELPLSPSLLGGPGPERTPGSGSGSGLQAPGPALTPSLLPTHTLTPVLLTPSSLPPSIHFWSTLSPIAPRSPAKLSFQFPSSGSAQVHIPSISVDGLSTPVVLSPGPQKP
# Outline: as §1
# GABPA = target: T3, GABPA (Homo sapiens, UniProt Q06546 1-454); settings: protein: recombinant; tags: N-terminal GST; dsDNA, one strand shown
# T3 sequence: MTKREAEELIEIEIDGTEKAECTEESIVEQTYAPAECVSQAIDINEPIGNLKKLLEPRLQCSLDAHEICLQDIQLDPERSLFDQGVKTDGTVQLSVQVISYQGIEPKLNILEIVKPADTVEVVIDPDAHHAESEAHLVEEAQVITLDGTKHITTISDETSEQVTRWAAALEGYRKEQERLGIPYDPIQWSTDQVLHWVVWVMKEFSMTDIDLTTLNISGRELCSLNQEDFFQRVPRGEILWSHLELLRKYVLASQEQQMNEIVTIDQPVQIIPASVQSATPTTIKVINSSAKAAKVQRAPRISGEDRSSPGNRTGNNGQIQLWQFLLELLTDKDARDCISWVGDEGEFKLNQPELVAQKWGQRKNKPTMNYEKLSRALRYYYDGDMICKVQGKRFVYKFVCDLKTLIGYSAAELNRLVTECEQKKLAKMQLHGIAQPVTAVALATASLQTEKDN
# Outline: as §1
# ERG = target: T4, ERG (Homo sapiens, UniProt P11308 1-479); settings: protein: recombinant; tags: N-terminal GST; dsDNA, one strand shown
# T4 sequence: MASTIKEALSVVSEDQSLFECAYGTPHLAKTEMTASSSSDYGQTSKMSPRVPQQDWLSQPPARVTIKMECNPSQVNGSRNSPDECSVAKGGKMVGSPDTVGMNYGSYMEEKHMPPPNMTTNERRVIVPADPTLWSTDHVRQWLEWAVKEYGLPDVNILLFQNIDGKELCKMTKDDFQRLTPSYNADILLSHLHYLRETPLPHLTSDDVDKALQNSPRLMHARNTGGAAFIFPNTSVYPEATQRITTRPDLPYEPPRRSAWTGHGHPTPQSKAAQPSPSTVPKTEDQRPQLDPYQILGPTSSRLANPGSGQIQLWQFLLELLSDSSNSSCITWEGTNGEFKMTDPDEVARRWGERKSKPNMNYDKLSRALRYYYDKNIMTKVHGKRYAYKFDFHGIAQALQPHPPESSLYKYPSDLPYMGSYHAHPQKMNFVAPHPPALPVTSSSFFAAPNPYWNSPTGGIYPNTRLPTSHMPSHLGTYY
# Outline: as §1
# ELF1 = ELF1 (Homo sapiens, UniProt P32519 1-619); settings: protein: recombinant; tags: N-terminal GST; dsDNA, one strand shown
# Outline: as §1
# EHF = target: T5, EHF (Homo sapiens, UniProt Q9NZC4 1-300); settings: protein: recombinant; tags: N-terminal GST; dsDNA, one strand shown
# T5 sequence: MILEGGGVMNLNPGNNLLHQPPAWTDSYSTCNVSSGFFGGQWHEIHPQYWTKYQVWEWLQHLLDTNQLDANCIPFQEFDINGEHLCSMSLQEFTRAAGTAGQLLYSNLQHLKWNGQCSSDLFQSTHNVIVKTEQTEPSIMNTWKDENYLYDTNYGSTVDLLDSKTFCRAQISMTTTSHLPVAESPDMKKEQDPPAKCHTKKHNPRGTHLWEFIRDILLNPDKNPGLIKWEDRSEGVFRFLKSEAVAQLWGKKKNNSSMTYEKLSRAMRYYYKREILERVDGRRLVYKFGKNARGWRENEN
# Outline: as §1
# SPI1 = SPI1 (Homo sapiens, UniProt P17947 1-270); settings: protein: recombinant; tags: N-terminal GST; dsDNA, one strand shown
# Outline: as §1
# SPIB = SPIB (Homo sapiens, UniProt Q01892 1-262); settings: protein: recombinant; tags: N-terminal GST; dsDNA, one strand shown
# Outline: as §1
# ELK3 = target: T6, ELK3 (Homo sapiens, UniProt P41970 1-407); settings: protein: recombinant; tags: N-terminal GST; dsDNA, one strand shown
# T6 sequence: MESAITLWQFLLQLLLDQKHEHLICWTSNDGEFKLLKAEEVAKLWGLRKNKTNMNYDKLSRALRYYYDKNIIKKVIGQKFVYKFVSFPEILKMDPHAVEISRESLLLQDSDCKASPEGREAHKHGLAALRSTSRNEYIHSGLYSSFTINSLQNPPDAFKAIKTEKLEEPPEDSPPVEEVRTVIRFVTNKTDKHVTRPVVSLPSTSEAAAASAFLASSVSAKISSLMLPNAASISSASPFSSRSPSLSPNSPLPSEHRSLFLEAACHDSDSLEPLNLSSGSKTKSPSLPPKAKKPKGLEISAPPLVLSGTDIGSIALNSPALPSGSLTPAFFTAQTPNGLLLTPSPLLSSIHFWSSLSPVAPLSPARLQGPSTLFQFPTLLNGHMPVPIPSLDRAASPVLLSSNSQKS
# Outline: as §1
# FEV = target: T7, FEV (Homo sapiens, UniProt Q99581 1-238); settings: protein: recombinant; tags: N-terminal GST; dsDNA, one strand shown
# T7 sequence: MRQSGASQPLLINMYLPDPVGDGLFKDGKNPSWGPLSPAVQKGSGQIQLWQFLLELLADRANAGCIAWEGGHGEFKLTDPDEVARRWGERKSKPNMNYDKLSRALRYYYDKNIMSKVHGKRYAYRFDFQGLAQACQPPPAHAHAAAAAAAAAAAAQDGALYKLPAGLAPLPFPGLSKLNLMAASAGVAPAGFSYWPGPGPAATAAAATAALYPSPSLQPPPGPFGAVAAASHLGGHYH
# Outline: as §1
# ETV5 = ETV5 (Homo sapiens, UniProt P41161 1-510); settings: protein: recombinant; tags: N-terminal GST; dsDNA, one strand shown
# Outline: as §1
# HSF1 = HSF1 (Homo sapiens, UniProt Q00613 1-529); settings: protein: recombinant; tags: N-terminal GST; chain copies: 3; dsDNA, one strand shown
# Outline: as §1
# SPIC = target: T8, SPIC (Homo sapiens, UniProt Q8N5J4 1-248); settings: protein: recombinant; tags: N-terminal GST; dsDNA, one strand shown
# T8 sequence: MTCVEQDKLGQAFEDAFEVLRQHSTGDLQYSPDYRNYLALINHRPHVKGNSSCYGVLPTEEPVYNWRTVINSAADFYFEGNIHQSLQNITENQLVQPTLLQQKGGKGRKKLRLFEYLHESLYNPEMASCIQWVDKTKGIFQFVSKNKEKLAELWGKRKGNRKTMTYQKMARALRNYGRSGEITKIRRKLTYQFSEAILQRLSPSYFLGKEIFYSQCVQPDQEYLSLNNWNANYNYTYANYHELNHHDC
# Outline: as §1
# ELF4 = ELF4 (Homo sapiens, UniProt Q99607 1-663); settings: protein: recombinant; tags: N-terminal GST; dsDNA, one strand shown
# Outline: as §1
# ELK4 = target: T9, ELK4 (Homo sapiens, UniProt P28324-2 1-405); settings: protein: recombinant; tags: N-terminal GST; dsDNA, one strand shown
# T9 sequence: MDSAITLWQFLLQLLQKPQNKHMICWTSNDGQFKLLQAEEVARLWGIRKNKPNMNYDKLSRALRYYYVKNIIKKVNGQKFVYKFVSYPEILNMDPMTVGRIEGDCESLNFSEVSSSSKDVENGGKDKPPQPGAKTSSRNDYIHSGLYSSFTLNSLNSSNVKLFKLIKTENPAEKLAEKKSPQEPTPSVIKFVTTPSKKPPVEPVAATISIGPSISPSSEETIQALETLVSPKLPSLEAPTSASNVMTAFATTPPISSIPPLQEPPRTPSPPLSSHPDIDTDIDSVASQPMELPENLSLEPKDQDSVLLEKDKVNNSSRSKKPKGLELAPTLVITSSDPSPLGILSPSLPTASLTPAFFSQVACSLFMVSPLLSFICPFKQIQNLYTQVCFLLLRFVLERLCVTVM
# Outline: as §1
# ETV2 = target: T10, ETV2 (Homo sapiens, UniProt O00321 1-342); settings: protein: recombinant; tags: N-terminal GST; dsDNA, one strand shown
# T10 sequence: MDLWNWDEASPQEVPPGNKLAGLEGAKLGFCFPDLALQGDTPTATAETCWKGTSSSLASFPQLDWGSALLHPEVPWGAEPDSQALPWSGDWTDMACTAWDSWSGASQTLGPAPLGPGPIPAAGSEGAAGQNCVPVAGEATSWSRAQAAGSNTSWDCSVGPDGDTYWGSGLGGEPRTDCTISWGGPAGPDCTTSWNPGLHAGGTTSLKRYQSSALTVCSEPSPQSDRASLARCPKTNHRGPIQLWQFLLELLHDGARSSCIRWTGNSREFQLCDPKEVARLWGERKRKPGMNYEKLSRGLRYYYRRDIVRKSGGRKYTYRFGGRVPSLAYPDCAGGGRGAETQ
# Outline: as §1
# ELF3 = target: T11, ELF3 (Homo sapiens, UniProt P78545 1-371); settings: protein: recombinant; tags: N-terminal GST; dsDNA, one strand shown
# T11 sequence: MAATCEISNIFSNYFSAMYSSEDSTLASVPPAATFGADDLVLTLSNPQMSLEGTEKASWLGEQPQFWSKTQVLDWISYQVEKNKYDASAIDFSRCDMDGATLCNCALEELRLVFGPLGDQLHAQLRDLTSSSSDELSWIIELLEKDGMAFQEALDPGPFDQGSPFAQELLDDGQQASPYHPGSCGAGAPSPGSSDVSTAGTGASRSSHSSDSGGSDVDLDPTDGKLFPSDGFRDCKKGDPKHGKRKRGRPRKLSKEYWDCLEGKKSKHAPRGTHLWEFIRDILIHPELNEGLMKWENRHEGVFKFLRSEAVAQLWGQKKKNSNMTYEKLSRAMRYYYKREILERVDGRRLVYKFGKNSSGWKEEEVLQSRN
# Outline: as §1
# CRX = CRX (Homo sapiens, UniProt O43186 1-299); settings: protein: recombinant; tags: N-terminal GST; dsDNA, one strand shown
# Outline: as §1
# ETV1 = ETV1 (Homo sapiens, UniProt P50549 1-477); settings: protein: recombinant; tags: N-terminal GST; dsDNA, one strand shown
# Outline: as §1
# ETV5, sequence (P41161 whole entry): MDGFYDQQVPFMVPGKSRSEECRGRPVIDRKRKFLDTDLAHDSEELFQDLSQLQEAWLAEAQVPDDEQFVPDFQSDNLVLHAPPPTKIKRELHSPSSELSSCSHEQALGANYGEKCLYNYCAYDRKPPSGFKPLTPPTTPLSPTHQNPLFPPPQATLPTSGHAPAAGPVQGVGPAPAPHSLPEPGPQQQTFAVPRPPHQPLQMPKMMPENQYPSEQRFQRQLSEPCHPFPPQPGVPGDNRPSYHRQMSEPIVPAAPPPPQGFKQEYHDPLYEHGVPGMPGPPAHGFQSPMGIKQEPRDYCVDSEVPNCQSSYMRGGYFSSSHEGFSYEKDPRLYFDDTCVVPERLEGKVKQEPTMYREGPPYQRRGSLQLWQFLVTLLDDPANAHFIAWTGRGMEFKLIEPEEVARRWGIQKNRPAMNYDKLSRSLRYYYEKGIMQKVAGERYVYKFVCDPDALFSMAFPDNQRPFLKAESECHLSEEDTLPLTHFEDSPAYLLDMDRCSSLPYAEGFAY
# SPIB, sequence (Q01892 whole entry): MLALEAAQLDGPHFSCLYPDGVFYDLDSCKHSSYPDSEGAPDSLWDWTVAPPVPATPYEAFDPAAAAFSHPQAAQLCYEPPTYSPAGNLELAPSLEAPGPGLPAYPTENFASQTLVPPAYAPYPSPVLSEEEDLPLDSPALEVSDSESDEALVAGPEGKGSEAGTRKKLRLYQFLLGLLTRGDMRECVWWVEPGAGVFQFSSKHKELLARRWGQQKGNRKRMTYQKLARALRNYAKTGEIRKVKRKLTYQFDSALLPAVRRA
# ELF4, sequence (Q99607 whole entry): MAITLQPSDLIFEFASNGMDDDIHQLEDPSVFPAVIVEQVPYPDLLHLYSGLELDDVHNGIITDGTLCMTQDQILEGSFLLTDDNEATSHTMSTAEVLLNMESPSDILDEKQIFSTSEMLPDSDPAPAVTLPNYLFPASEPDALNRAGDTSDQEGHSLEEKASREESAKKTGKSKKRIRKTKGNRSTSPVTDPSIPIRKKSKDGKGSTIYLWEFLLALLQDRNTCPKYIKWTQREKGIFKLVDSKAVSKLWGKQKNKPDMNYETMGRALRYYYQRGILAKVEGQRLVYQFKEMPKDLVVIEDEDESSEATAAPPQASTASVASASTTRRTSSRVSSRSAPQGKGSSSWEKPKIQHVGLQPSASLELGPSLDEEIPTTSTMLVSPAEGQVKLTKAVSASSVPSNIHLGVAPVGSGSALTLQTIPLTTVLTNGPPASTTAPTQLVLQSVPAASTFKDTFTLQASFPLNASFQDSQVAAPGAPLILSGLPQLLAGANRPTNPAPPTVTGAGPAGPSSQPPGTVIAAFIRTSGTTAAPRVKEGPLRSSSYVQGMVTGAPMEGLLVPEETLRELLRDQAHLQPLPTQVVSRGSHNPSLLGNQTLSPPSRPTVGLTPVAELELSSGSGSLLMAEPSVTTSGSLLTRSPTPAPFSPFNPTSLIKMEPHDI
# HSF1, sequence (Q00613 whole entry): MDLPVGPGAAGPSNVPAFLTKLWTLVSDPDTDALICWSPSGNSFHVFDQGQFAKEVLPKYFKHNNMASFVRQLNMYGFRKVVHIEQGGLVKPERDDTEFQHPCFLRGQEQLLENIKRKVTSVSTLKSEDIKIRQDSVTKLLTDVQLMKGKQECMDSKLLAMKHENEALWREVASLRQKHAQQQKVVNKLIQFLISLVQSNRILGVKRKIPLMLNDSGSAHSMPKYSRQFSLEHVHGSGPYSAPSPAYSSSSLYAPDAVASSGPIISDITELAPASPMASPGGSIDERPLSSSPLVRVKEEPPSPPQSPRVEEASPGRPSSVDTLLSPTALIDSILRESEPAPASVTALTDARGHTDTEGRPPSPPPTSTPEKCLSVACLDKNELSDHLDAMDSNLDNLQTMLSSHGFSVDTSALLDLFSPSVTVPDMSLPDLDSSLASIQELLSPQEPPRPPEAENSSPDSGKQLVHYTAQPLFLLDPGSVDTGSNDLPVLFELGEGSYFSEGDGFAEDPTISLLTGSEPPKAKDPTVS
# CRX, sequence (O43186 whole entry): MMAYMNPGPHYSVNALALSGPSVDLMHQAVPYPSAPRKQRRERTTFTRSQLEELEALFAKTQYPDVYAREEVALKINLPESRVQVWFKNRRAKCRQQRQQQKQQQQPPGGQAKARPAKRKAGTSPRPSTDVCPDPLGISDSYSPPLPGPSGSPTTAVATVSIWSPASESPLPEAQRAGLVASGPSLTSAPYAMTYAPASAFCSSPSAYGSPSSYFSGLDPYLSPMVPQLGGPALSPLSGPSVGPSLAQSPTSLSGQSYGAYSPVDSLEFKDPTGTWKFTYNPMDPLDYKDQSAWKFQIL
# ETV1, sequence (P50549 whole entry): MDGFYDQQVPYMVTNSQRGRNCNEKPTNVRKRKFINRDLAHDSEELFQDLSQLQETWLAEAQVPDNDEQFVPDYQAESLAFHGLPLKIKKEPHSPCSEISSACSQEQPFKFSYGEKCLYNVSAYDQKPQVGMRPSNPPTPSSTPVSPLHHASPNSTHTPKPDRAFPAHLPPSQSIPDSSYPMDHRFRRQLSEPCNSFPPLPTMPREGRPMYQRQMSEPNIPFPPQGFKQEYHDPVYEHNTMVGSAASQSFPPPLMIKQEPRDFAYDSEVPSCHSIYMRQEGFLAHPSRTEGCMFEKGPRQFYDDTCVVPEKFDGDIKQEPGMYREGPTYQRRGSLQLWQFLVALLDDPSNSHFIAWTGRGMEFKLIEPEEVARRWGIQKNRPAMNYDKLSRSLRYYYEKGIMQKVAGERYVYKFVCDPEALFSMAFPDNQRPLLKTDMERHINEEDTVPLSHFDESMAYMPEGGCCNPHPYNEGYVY
# ELF1, sequence (P32519 whole entry): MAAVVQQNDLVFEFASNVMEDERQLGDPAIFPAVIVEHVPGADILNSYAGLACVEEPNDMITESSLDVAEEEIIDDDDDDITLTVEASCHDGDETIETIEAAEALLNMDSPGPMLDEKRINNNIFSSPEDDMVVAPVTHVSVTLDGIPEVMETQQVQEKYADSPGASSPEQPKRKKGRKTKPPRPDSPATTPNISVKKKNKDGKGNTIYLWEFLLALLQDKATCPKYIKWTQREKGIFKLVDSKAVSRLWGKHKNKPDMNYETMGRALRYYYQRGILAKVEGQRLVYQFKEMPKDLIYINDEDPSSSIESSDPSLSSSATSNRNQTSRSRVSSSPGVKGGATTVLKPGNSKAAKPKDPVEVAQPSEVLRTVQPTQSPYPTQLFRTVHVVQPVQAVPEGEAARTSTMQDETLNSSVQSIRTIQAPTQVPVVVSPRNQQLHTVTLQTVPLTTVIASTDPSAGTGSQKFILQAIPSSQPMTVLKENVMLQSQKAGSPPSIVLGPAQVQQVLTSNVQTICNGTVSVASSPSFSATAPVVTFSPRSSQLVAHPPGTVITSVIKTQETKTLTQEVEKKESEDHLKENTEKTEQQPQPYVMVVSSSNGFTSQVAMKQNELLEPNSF
sequence,measurement,setting,value
CTGGTT,binding signal,FLI1,"1.36 fold enrichment (6-mer frequency, TF over GST control)"
same,binding signal,ELK1,"1.3 fold enrichment (6-mer frequency, TF over GST control)"
same,binding signal,GABPA,"1.2 fold enrichment (6-mer frequency, TF over GST control)"
same,binding signal,ERG,"1.31 fold enrichment (6-mer frequency, TF over GST control)"
same,binding signal,ELF1,"1.31 fold enrichment (6-mer frequency, TF over GST control)"
same,binding signal,EHF,"1.18 fold enrichment (6-mer frequency, TF over GST control)"
same,binding signal,SPI1,"1.45 fold enrichment (6-mer frequency, TF over GST control)"
same,binding signal,SPIB,"1.24 fold enrichment (6-mer frequency, TF over GST control)"
same,binding signal,ELK3,"1.21 fold enrichment (6-mer frequency, TF over GST control)"
same,binding signal,FEV,"1.19 fold enrichment (6-mer frequency, TF over GST control)"
same,binding signal,ETV5,"1.36 fold enrichment (6-mer frequency, TF over GST control)"
same,binding signal,HSF1,"1.24 fold enrichment (6-mer frequency, TF over GST control)"
same,binding signal,SPIC,"1.43 fold enrichment (6-mer frequency, TF over GST control)"
same,binding signal,ELF4,"1.33 fold enrichment (6-mer frequency, TF over GST control)"
same,binding signal,ELK4,"1.46 fold enrichment (6-mer frequency, TF over GST control)"
same,binding signal,ETV2,"1.2 fold enrichment (6-mer frequency, TF over GST control)"
same,binding signal,ELF3,"1.22 fold enrichment (6-mer frequency, TF over GST control)"
same,binding signal,CRX,"1.22 fold enrichment (6-mer frequency, TF over GST control)"
same,binding signal,ETV1,"1.3 fold enrichment (6-mer frequency, TF over GST control)"
